Screens deposited in PubChem by NMMLSC.
MEKK2 WT-MEK5 – raises or lowers MEK5 binding to wildtype human MEKK2 PB1 domain. Q9Y2U5. bead flow cytometry, Alexa488-MEK5 binding to MEKK2 WT; actives lie on both sides. binding response (% of control), % at 10 µM. 290,000 compounds, 1.1% hits; in the data active = binding response below about 67% or above about 130%
MEKK2mut PB1 HTS – signal of MEK5 binding to mutant human MEKK2 PB1 domain | AID 1530 | percent response, % at 10 µM | 290,000 compounds, 0.35% hits | bead flow cytometry, Alexa488-MEK5 binding to MEKK2 mutant; in the data active = percent response above about 24%, passing the limit was not always enough
MEKK3 PB1 HTS – modulators (inhibitors or enhancers) of MEK5 binding to human MEKK3 PB1 domain. bead-based flow cytometry, Alexa488-MEK5 binding to MEKK3; actives lie on both sides; 0 = blocked by unlabeled MEK5, 100 = vehicle. 290,000 compounds, 1.4% hits. AID 1529. Q99759. binding response (% of control), % at 10 µM;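 active = binding response more than 3 SD above or below the average of its plate-row segment, actives on both sides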;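 note: Alexa488 bead fluorescence after subtracting the streptavidin-only scavenger bead signal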
GRK2 inh – inhibitors of human GRK2 displacing RNA aptamer; bead flow cytometry, FAM-aptamer displacement from GRK2; inhibition of aptamer binding, % at 10 µM; AID 488847; P25098; 330,000 compounds, 0.59% hits;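 active = inhibition of aptamer binding above 40%, roughly 3 SD of noise, on plates passing a quality check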;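 note: median bead fluorescence of bound FAM aptamer so fluorescent compounds give negative values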
Target sequence (P25098 whole entry, looked up): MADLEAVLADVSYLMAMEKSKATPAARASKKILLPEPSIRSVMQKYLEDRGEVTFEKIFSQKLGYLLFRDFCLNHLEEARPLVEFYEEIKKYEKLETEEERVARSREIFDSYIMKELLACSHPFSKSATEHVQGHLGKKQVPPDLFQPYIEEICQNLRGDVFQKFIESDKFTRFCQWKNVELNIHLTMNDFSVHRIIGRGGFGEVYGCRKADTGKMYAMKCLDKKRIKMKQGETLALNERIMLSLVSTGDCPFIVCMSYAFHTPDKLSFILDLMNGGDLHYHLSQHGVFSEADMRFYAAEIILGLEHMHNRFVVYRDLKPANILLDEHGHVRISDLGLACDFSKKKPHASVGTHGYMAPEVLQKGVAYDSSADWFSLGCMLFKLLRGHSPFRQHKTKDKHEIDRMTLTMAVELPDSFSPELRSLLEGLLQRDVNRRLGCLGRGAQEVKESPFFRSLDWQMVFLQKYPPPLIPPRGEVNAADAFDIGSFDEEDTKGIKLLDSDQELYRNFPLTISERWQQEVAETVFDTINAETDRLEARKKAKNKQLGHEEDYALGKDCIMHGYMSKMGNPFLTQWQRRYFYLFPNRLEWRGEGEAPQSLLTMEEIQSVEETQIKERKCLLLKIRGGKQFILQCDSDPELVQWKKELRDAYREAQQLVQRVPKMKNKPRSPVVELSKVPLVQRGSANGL
MEKK2wt confirm – raises or lowers MEK5 binding to wildtype human MEKK2, retest. bead flow cytometry, Alexa488-MEK5 binding to MEKK2 WT; actives lie on both sides. shares compounds with MEKK3 PB1 HTS. 5,900 compounds, 2.4% hits. AID 1892. binding response (% of control), % at 10 µM; in the data active = binding response below about 16% or above about 210%; inactive = in between
MEKK2mut confirm – signal of MEK5 binding to mutant human MEKK2, retest; AID 1893; percent response, % at 10 µM; bead flow cytometry, Alexa488-MEK5 binding to MEKK2 mutant; 5,900 compounds, 2% hits; shares compounds with MEKK3 PB1 HTS; in the data active = percent response mostly above about 71%, no sharp cut-off; inactive = mostly below about 38%;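 note: higher means compound restores mutant binding toward wildtype level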
MEKK3-MEK5 inh – confirmation of inhibitors of MEK5 binding to human MEKK3. AID 1894. 5,900 compounds, 1.8% hits. bead flow cytometry, Alexa488-MEK5 binding to MEKK3; active compounds read low. binding response (% of control), % at 10 µM. shares compounds with MEKK3 PB1 HTS;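 active = binding response below 72% of control, or above a set upper limit, though filed actives all read lower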;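 note: 100% = DMSO only wells and 0% = binding blocked by excess unlabeled MEK5; lower values mean stronger disruption of MEK5 binding to MEKK3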
The depositor's hits bear a star; nt = not tested or not shown; [ ] = another dose, or the depositor's remark. Sampled rows, rich in hits. Any-hit rate of the full collection: about 2.5%.

SMILES	MEKK2 WT-MEK5	MEKK2mut PB1 HTS	MEKK3 PB1 HTS	GRK2 inh	MEKK2wt confirm	MEKK2mut confirm	MEKK3-MEK5 inh
Cn1c(=O)c2c(ncn2CC(=O)OCC(=O)Nc2ccccc2Cl)n(C)c1=O	101	10	100	1	nt	nt	nt
Cc1oc(-c2ccccc2F)nc1CN1CCC(C(=O)NCc2ccco2)CC1	95	-6	96	0	nt	nt	nt
CCOC(=O)c1[nH]c(C)c(C(=O)c2cc(F)ccc2F)c1C	nt	nt	nt	2	nt	nt	nt
CC(=O)c1ccc(OCC(=O)Nc2ccc3c(c2)CCC3)cc1	nt	nt	nt	0	nt	nt	nt
O=C(COC(=O)c1ccccc1)Nc1ccccc1Br	54*[inhibitor]	-16	46*[inhibitor]	18	41	-29	85
Cc1cccc(NC(=O)CNCC(=O)Nc2cccc(C)c2C)c1C	104	-2	101	5	nt	nt	nt
CCCc1cc(Nc2c(C)n(C)n(-c3ccccc3)c2=O)n2c(nc3ccccc32)c1C#N	103	0	107	0	nt	nt	nt
CCn1c(SCC(=O)Nc2nnc(C)s2)nnc1C(C)NC(=O)c1ccccc1F (stereo not drawn)	98	-3	99	2	nt	nt	nt
COc1cc(NC(=O)COC(=O)c2ccc(C)c(S(=O)(=O)N3CCCCC3)c2)c(C)cc1[N+](=O)[O-]	108	0	146*	9	105	1	102
Cc1ccc(C(=O)NCCN2CCNC2=O)cc1	131	28	129*	2	101	1	99
CCN(CC(=O)NCc1cccs1)C(=O)c1ccc([N+](=O)[O-])o1	nt	nt	nt	2	nt	nt	nt
COc1ccc(C2CC2/C(C)=N/OC(=O)c2cccs2)cc1 (stereo not drawn)	105	1	99	0	nt	nt	nt
OC1(c2ccc3ccccc3c2)CCN(Cc2ccccc2)C1 (stereo not drawn)	130	28*	112	0	110	6	103
CCc1ccc(NC(=O)C2CCN(S(=O)(=O)c3cccs3)CC2)cc1	95	-6	100	0	nt	nt	nt
Cc1csc2c(N3CCN(C(=O)c4ccc(C(C)(C)C)cc4)CC3)ncnc12	124	22	131*	1	109	1	104
COc1ccc(-n2c(=S)[nH]c3cc(C(=O)Nc4ccc(C)c(F)c4)ccc3c2=O)c(OC)c1	103	8	104	1	nt	nt	nt
CN(C)CCCN(C(=O)/C=C/c1cccs1)c1nc2c(F)cccc2s1	132	4	109	nt	nt	nt	nt
CCCN(Cc1cc2cc(C)ccc2[nH]c1=O)C(=O)c1cccc([N+](=O)[O-])c1	127	24	130*	0	102	-11	94
CC1CCC(NC(=O)c2ccc(/C=C3\Oc4ccccc4N(C)C3=O)cc2)CC1 (stereo not drawn)	111	2	139*	nt	99	2	102
CCc1nc2nc(C)c(NS(=O)(=O)c3ccc(F)cc3)c(=O)n2[nH]1	84	-10	93	1	nt	nt	nt
CNC(=S)N1N=C(c2cccs2)CC1c1ccc(F)cc1 (stereo not drawn)	101	-2	101	3	nt	nt	nt
COc1ccc(C[C@@H]2CN3C(=NC[C@@H]3Cc3ccc(O)cc3)N2C[C@H](C)NC(=O)CCC2CCCCC2)cc1	135*	9	1.0*[inhibitor]	0	155	53	107
CC1Cc2nc(SCC(=O)OCc3ccccc3)n(C)c(=O)c2S1 (stereo not drawn)	102	6	102	0	nt	nt	nt
CN1CCN(c2cc(-c3ccccc3)nc3cc(-c4ccc(F)cc4)nn23)CC1	152*	34*	113	0	157	26	108
COc1ccc(CNCCNC(=O)c2ccco2)c(OC)c1OC	114	6	127*	0	103	3	102
SMILES	MEKK2 WT-MEK5	MEKK2mut PB1 HTS	MEKK3 PB1 HTS	GRK2 inh	MEKK2wt confirm	MEKK2mut confirm	MEKK3-MEK5 inh
COc1ccc(OC)c(-n2c(=O)c3ccccc3c3ccccc3c2=O)c1	99	0	72*[inhibitor]	1	98	1	98
CC(C)CCN1C(=O)c2ccc(C(=O)OCC(=O)N(C)C3CCS(=O)(=O)C3)cc2C1=O (stereo not drawn)	nt	nt	nt	0	nt	nt	nt
COc1cc(OC)cc(C(=O)N2CCC(n3c(C)nc4cc(F)ccc43)CC2)c1	nt	nt	nt	3	nt	nt	nt
COc1cccc(NC(=O)c2nc3ncccn3n2)c1	2.0*[inhibitor]	-18	2.0*[inhibitor]	0	105	3	102
COCCn1c(SCC(=O)Nc2nnc(C)s2)nnc1-c1ccoc1C	120	5	129*	2	98	-5	100
O=C(Nc1ccccc1)N(CCN1CCOCC1)Cc1ccccc1F	104	6	103	0	nt	nt	nt
O=C(CSc1nnc(-c2cccnc2)s1)Nc1cccc(C(=O)O)c1	111	0	158*	6	98	-4	98
CC(Cc1c[nH]c2ccccc12)NC(N)=O (stereo not drawn)	111	0	129*	4	107	13	111
COCCNCC1C(Oc2ccc(Cl)cc2)C(=O)N1c1ccccc1C (stereo not drawn)	112	0	123	1	nt	nt	nt
CC1CCCC(C(=O)O)N1C(=O)CCS (stereo not drawn)	109	4	111	1	nt	nt	nt
CN(Cc1ccc(OCC(O)CN2CCCCC2)cc1)Cc1ccnc2ccccc12 (stereo not drawn)	148*	37	106	nt	127	30	106
CCCCCc1cc(=O)oc2c(C(CCN3CCCCC3)c3ccc4c(c3)OCO4)c(OC)cc(OC)c12 (stereo not drawn)	203*	50*	110	0	226*	73*	108
CN(C)CCCN(C(=O)COc1ccc(Cl)cc1)c1nc2c(F)cccc2s1	162*	33	103	0	161	40	112
COC(=O)CCC(=O)OC1(C)C(=O)C2=CN(C3CC3)C(c3ccc(OC)cc3)=CC2=C(Br)C1=O (stereo not drawn)	2.0*[inhibitor]	-2	87	18	93	2	94
O=C1c2ccccc2C(=O)N1CCCCCc1nc(-c2ccccc2)no1	102	1	104	nt	nt	nt	nt
C=CCc1ccccc1OCC(O)CN1CCN(CCN2C(=O)c3cccc4cccc(c34)C2=O)CC1 (stereo not drawn)	193*	23	111	0	155	17	105
Cc1ccccc1OCC(=O)N/N=C/c1cccc(Oc2ccc([N+](=O)[O-])cc2[N+](=O)[O-])c1	107	1	132*	1	97	-9	98
COc1ccc(OC)c(NC(=O)CN(C)S(=O)(=O)c2ccc(Cl)cc2)c1	103	3	108	4	nt	nt	nt
CN(C#N)c1nc(Cl)nc(Nc2cccc(Cl)c2)n1	112	4	144*	6	102	-1	100
COc1ccc(C(=O)N2CCc3ccccc32)cc1	100	5	122*	0	99	-6	98
